Most compounds without a hit are left out; they make up all but 5.5% or so of the library.
Giardia killer: Giardia lamblia killing; Giardia lamblia trophozoite viability; activity change, % at 7.66 µM, hits read low; actives 0.15% (n = 340,000); AID 540267; in the data active = activity change below about -80%; inconclusive = between about -30% and that limit;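 note: parasites exposed to compound for two days anaerobically before the ATP read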
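Each well holds 100 Giardia trophozoites and compound. After two days (48 hrs) at 37 deg C in anaerobic conditions, ATP is quantified by luminescence.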
FBPA coupling cs: counter-screen for Giardia aldolase inhibitors: coupling enzyme system; coupling enzyme system counterscreen, AmpLite Red fluorescence; activity change, negative = inhibition, % at 58.2 µM, hits read low; actives 0.67% (n = 290,000); AID 2472; in the data active = activity change below about -30%
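Counterscreen lacking aldolase: glyceraldehyde-3-phosphate coupling-enzyme reagent preincubated 10 min at RT with compound (at 57.5 uM final), then substrate/coupling system with AmpLite Red added; fluorescence read at 525/598 nm after 20 min RT.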
Sfp inh: blocks B. subtilis Sfp PPTase activity; Q9F4F7; Biochemical Sfp PPTase activity, qHTS; Potency, µM, most hits filed as inhibitors; actives 3.5% (n = 310,000); AID 1490;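 note: the enzyme is Sfp with the accession as filed and its product quenches rhodamine fluorescence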
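Reaction rates are the 30-min fluorescence difference (ex 525, em 598 nm) in wells containing 15 nM Sfp, 5 uM rhodamine-CoA and 12.5 uM BHQ-2-YbbR at pH 7.6 with 10 mM MgCl2.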
ELG1 repair inh: ELG1-dependent DNA repair inhibition. Potency, µM (series often up to 46.1 µM), actives largely listed as inhibitors. HEK293T ELG1-luciferase reporter, luminescence, 16 h; DNA damage induced by 5-fluorouridine. actives 2.3% (n = 330,000); note: nearly all actives have a fitted effect of over 55% in size
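Overnight (16 hr) co-exposure of 2,000 cells/well to 5-fluorouridine and compound at 37 °C preceded detection. Luciferase was quantified via ONE-Glo luminescence; loss of signal denotes inhibition.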
A number is an active result; . = inactive; ? = inconclusive; / = no result given. Unless noted, calls come from the whole dose curve; as a rule, active = well fitted curve in the direction sought with a large enough effect; inconclusive = small, poorly fitted or top-dose-only effect, or another doubt; inactive = no such curve, though single readings can be large; an effect the other way counts as inactive or inconclusive.

SMILES	Giardia killer	FBPA coupling cs	Sfp inh	ELG1 repair inh
COc1ccc(OC)c(C2C(C#N)=C(N)Oc3cc(C)[nH]c(=O)c32)c1 (stereo not given)	.	.	.	?
Cc1cc(=O)oc2cc(NS(=O)(=O)c3ccccc3)ccc12	.	.	.	.
O=S(=O)(Nc1ccc2nc(-c3ccc(Br)o3)[nH]c2c1)c1ccccc1	/	.	50µM	?
COc1ccc(OC)c(NC(=O)C2CCN(c3cc(-c4ccccc4)nc4ncnn34)CC2)c1	.	.	?	?
COc1ccc(-n2nnnc2SCC(=O)N2CCOCC2)cc1	.	.	.	?
Cc1ccc2cc(CN(Cc3ccco3)C(=O)c3cccs3)c(=O)[nH]c2c1	.	.	25µM	.
Cc1ccc(N(C)S(=O)(=O)c2cccc(C(=O)NCC(c3ccco3)N3CCCC3)c2)cc1 (stereo not given)	.	/	/	.
CC(=O)N/C(=C\c1ccccc1)C(=O)OCc1cc(C)ccc1C	.	.	.	.
CCCCCCCCCn1c2c(c(=N)c3c1CCC3)CCCC2	.	.	45µM	?
O=C(Nc1ccccc1-c1ccccc1)c1ccc(=O)[nH]n1	.	.	.	?
C=CC(C1=CC(=O)C(OC)=CC1=O)c1ccc(OC)cc1 (stereo not given)	/	-40	40µM	/
CC(C)NC(=O)NC(=O)COC(=O)c1c2c(nc3ccccc13)CCC2	.	.	.	23µM
CCOC(=O)c1c(NC(=O)CSc2nc3ccccc3o2)sc(C)c1C	.	.	45µM	.
N#Cc1c(N)nc2c(c1-c1cccnc1)CCCCC2	.	.	.	13µM
O=C(O)CSc1nnc(-c2ccc(S(=O)(=O)N3CCCC3)cc2)n1Cc1ccco1	.	.	32µM	.
CCn1ccnc1CN(C)Cc1cn(-c2cccc(C)c2)nc1-c1cccc(F)c1	.	.	45µM	?
COc1ncc2ncc(=O)n(CCc3ccccc3)c2n1	/	.	.	/
C#CCOCCOCCOCCNc1nc(N2CCN(C(=O)[C@H](Cc3ccc(O)cc3)n3cc([C@@H](N)C(C)CC)nn3)CC2)nc(N2CCN(C(=O)[C@H](Cc3cc4ccccc4[nH]3)n3cc([C@@H](N)Cc4ccc(O)cc4)nn3)CC2)n1 (stereo not given in full)	/	.	56.2µM	.
O=[N+]([O-])c1cc(CN2CCOCC2)c2cccnc2c1O	.	.	.	.
O=C(CN(Cc1ccccc1Cl)C(=O)c1csnn1)NCc1ccccc1	.	.	.	.
COc1ccc(NC(=O)c2ccccc2-c2ccc(C(F)(F)F)cc2)cc1S(=O)(=O)N1CCOCC1	.	.	.	.
Cc1cc(/C=C(\C#N)C(=O)Nc2ccc(F)cc2)c(C)n1-c1ccc(N2CCOCC2)c([N+](=O)[O-])c1	.	.	.	?
COc1ccc(N(C)S(=O)(=O)c2cccc(C(=O)OCC(=O)N3CC(C)CC(C)C3)c2)cc1 (stereo not given)	.	/	/	?
NC(N)=NS(=O)(=O)c1ccc(NC(=S)NC(=O)c2ccc(Br)cc2)cc1	.	.	.	.
Cc1sc2ncnc(Sc3ccccc3C(=O)Nc3ccc(Br)cc3)c2c1C	.	.	50µM	?
SMILES	Giardia killer	FBPA coupling cs	Sfp inh	ELG1 repair inh
COc1ccc(C)cc1NS(=O)(=O)c1ccc(Cl)nc1	.	/	/	.
CCOC(=O)c1c(C)[nH]c(N=Nc2ccc(C)cc2)c1C	.	.	20µM	?
COc1ccc(CCN2C(=O)c3[nH]nc(-c4ccccc4O)c3C2c2ccccc2)cc1OC (stereo not given)	.	.	.	13µM
CCN(CC)C(=S)SCC(=O)c1ccccc1	.	.	.	?
COC(=O)c1ccccc1NC(=O)/C=C/c1ccco1	.	.	50.1µM	?
CN(C)S(=O)(=O)c1cc(NC(=O)c2cc(=O)c3ccccc3o2)ccc1Cl	.	.	32µM	.
O=C(NCc1ccco1)c1csc(Nc2ccccc2Cl)n1	.	.	28µM	.
CC1CN(S(=O)(=O)c2cccc(C(=O)NCCCn3ccnc3)c2)CC(C)O1 (stereo not given)	.	.	.	/

Assay outcomes as filed in PubChem.
